# Measured values reported in PubChem BioAssay AID493191 (Broad Institute, 2011).
# About 330 (25%) of roughly 1,300 compounds were called active. The rule behind the calls is not given here. Only a sample is shown. Results with a measured potency or affinity are listed apart.
# Assay: MALME3 melanoma cell viability loss, dose response, orthogonal assay for MITF inhibitor project, CellTiter-Glo, cherry-picked (AID 493191)
# Conditions: CellTiter-Glo luminescence, 24 h; series mostly up to 35 µM; activity change, negative = inhibition: at the top concentration
row,Structure (SMILES),"activity change, negative = inhibition"
1,N/C(=N\OC(=O)Cc1cccs1)c1ccccc1,3.27% (inactive)
2,Cc1ccn2c(Nc3ccccc3)c(-c3ccccn3)nc2c1,-31.3% (inactive)
3,O=C(NC1CCCCC1)C(c1cccnc1)N(C(=O)CCl)c1cccc(Cl)c1 (stereo unspecified),-10.9% (inactive)
4,CC1Cc2cc(-c3csc(N)n3)ccc2O1 (stereo unspecified),6.44% (inactive)
5,O=C(O)c1ccc(C(=O)Nc2ccc(F)cc2)cc1,-0.194% (inactive)
6,COc1ccc(NC(=O)c2cc(-c3ccccc3Cl)on2)cc1,1.29% (inactive)
7,CCOC(=O)c1ccc(NC(=O)c2ccnn2C)cc1,7.79% (inactive)
8,CCOC(=O)c1ccc(NC(=O)c2ccc(C)c(S(=O)(=O)N3CCOCC3)c2)cc1,-8.59% (inactive)
9,CCOc1ccc(NC(=O)c2ccccn2)cc1,-30.9% (inactive)
10,CCOc1ccc(C(=O)Nc2cccc(C(=O)O)c2C)cc1Cl,7.12% (inactive)
11,COc1ccccc1NS(=O)(=O)c1cc(NC(=O)c2ccc(Cl)nc2)ccc1Cl,-5.32% (inactive)
12,O=C(Cc1ccccc1)Nc1ccc(NC(=O)c2ccco2)nc1,7.46% (inactive)
13,O=C1c2ccccc2S(=O)(=O)N1Cc1nc2ccccc2s1,-1.34% (inactive)
14,Cc1ccc2nc(-c3ccncc3)[nH]c2c1,-13.6% (inactive)
15,Fc1ccc(-c2nnc(-c3ccc(F)cc3)o2)cc1,-8.09% (inactive)
16,COCCCn1[nH]c2c3c(ccc2c1=O)C(=O)c1ccccc1C3=O,-28.8% (inactive)
17,O=C(Nc1nc2ccsc2c(=O)s1)C1CCC1,6.31% (inactive)
18,CN(c1ccc(O)cc1)c1nc(O)c(C2=c3ccccc3=NC2=O)s1,-6.42% (inactive)
19,Cn1cc(C(=O)N/N=C/c2c(O)ccc3ccccc23)ccc1=O,-16.5% (inactive)
20,Cc1cccc(-c2nc(C#N)c(NCc3ccco3)o2)c1,10.1% (inactive)
21,O=C(NC1CCCCCC1)c1cc2ccccc2oc1=O,-3.85% (inactive)
22,O=C(Nc1ccccc1)C1Cc2ccccc2CN1C(=O)c1ccco1 (stereo unspecified),-4.95% (inactive)
23,C=CCNc1nc(-c2ccccn2)nnc1-c1ccccc1,-18.7% (inactive)
24,COc1ccc(NC(=O)Nc2ccc(F)c(F)c2)c(OC)c1,18.8% (inactive)
25,CCn1c(/C=C/N(C)c2ccccc2)[n+](CC)c2ccc(Cl)cc21,-25.4% (inactive)

row,Structure (SMILES),"activity change, negative = inhibition"
1,CCOC(=O)c1ccc2c(c1)n(CC)c(/C=C/N(C)c1ccccc1)[n+]2CC,-27.6% (inactive)
2,Nc1c2c(=O)oc(-c3ccccc3)cc2nn1-c1ccccc1,-0.126% (inactive)
3,COc1cc(C(=O)Oc2c(CN3CCOCC3)cc(Cl)c3cccnc23)cc(OC)c1OC,-44.2% (inactive)
4,COc1cccc(C(=O)N/N=C(/c2ccccc2)c2ccccn2)c1,-23.3% (inactive)
5,O=c1nc(N/N=C/c2ccccn2)cn[nH]1,-15.8% (inactive)
6,CC(C)c1ccc(CNc2ncccn2)cc1,-7.32% (inactive)
7,CCCCN1CCc2c1nc1ccc(Br)cc1c2N,-43% (inactive)
8,CCCOc1ccc(-c2c(=O)n(O)c3ccccc3[n+]2[O-])cc1,-6.65% (inactive)
9,BrC(=C\c1ccccc1)/C=N/n1cnnc1,-26.2% (inactive)
10,Cc1ccc(C#CC[N+]2(CC#Cc3ccc(C)cc3)CCCCC2)cc1,-38.5% (inactive)
11,CC(C)N1C/C(=C/c2cccnc2)C(=O)/C(=C/c2cccnc2)C1,-31.7% (inactive)
12,CN1C/C(=C/c2cccnc2)C(=O)/C(=C/c2cccnc2)C1,11% (inactive)
13,Cc1cccc(OCc2nc3ccccc3n2C)c1,1.51% (inactive)
14,O=S(=O)(c1ccc(F)cc1)c1snnc1-c1ccccc1,-12.4% (inactive)
15,CCCOc1ccc(C(=O)C(CN2CCCC2)c2ccccc2)cc1 (stereo unspecified),-37.2% (inactive)
16,O=C(/C=C/c1ccccc1Cl)NC1CCCCC1,8.1% (inactive)
17,O=C(CSc1ccc(Cl)cc1)NC1CCCC1,-1.8% (inactive)
18,O=C(CCCN1C(=O)S/C(=C\c2ccccc2)C1=O)NNC(=O)c1ccccc1O,-9.65% (inactive)
19,N/C(=N\OC(=O)c1ccccc1Cl)c1ccccn1,-32.8% (inactive)
20,Cc1ccc(C(=O)c2no[n+]([O-])c2C(=O)c2ccc(C)cc2)cc1,-26.9% (inactive)
21,CN(C)c1ccc(/C=N\NC(=O)c2cccc3cc[nH]c23)cc1,1.73% (inactive)
22,CCOC(=O)N1CCN(C(=O)c2ccc(Cn3c(=S)[nH]c4ccc(Br)cc4c3=O)cc2)CC1,-20.7% (inactive)
23,CCC(=O)N1CCN(c2ccc(Cl)cc2NC(=O)c2ccc([N+](=O)[O-])o2)CC1,-43.4% (inactive)
24,Cn1c(/C(C#N)=C/c2ccc(-c3ccc(S(N)(=O)=O)cc3)o2)nc2ccccc21,-11.6% (inactive)
25,Clc1c(-c2ccccc2)nc2ccccn12,4.22% (inactive)

row,Structure (SMILES),"activity change, negative = inhibition"
1,Cc1cc(N2CCOCC2)n2ncc(-c3ccccc3Cl)c2n1,-2.42% (inactive)
2,Cc1cc(C(=O)CN2C(=O)c3ccccc3S2(=O)=O)c(C)n1-c1ccccc1,-2.78% (inactive)
3,C#Cc1cccc(NC(=O)CSc2nnc(-c3ccc(C(F)(F)F)cn3)o2)c1,7.2% (inactive)
4,Cc1ccc2c(c1)Oc1ccc(NC(=O)CCl)cc1C(=O)N2,-38.9% (inactive)
5,Cc1ccc(CC(=O)Nc2ccc(Cl)cn2)cc1,7.43% (inactive)
6,CCCN(CC(=O)Nc1ccccc1C)C(=O)CCl,-20.5% (inactive)
7,CS(=O)(=O)c1ccc2nc(NC(=O)c3ccccc3Br)sc2c1,13.2% (inactive)
8,O=C(c1ccc(F)cc1)C(CN1CCOCC1)c1ccccc1 (stereo unspecified),-21.3% (inactive)
9,COc1ccc(S(=O)NC2CCCCC2)c(OC)c1C (stereo unspecified),-5.41% (inactive)
10,COc1cc(CN2CCC(Cc3ccccc3)CC2)cc(OC)c1OC,7.73% (inactive)
11,CC(=O)c1ccc(S(=O)(=O)N2CCN(C(=O)/C=C/c3ccc4ccccc4n3)CC2)cc1,-3.46% (inactive)
12,COc1ccc(NC(=O)c2cc3ccccc3[nH]2)cc1,3.96% (inactive)
13,COc1ccc2cc3cc(C(=O)NCCc4ccc(OC)c(OC)c4)oc3nc2c1,-18.4% (inactive)
14,Cc1cc(O)ccc1Nc1nc(-c2cccnc2)cs1,3.74% (inactive)
15,CCOC(=O)C1CCCN(C(=O)C2CCN(S(=O)(=O)CC)CC2)C1 (stereo unspecified),1.71% (inactive)
16,CCOc1ccc(OCc2ccc(C(=O)N/N=C(\C)c3ccccn3)cc2)cc1,-39.2% (inactive)
17,CCOC(=O)c1ccc(NC(=O)CC2SCCNC2=O)cc1 (stereo unspecified),-0.676% (inactive)
18,CCc1ccc(Nc2nc(C)cc(C)n2)cc1,-3.27% (inactive)
19,CCOC(=O)c1ccc(NC(=O)Cc2cccs2)cc1,-16.7% (inactive)
20,COc1ccccc1-c1nnc(-c2ccc(C)cc2)o1,-5.25% (inactive)
21,COCCNC(=O)c1cc2sc3ccccc3c2s1,8.29% (inactive)
22,O=C(N/N=C/c1cc(Cl)ccc1O)c1ccncc1,-30.2% (inactive)
23,COc1cc2nc(SCC(=O)NCc3ccco3)n(Cc3ccc(Cl)cc3)c(=O)c2cc1OC,-14.3% (inactive)
24,CCCCCCN1C=CC(=C2C(=O)c3ccccc3C2=O)C=C1,-26.2% (inactive)
25,CC1CCN(Cc2nc(-c3ccc(Cl)cc3)no2)CC1,3.04% (inactive)

row,Structure (SMILES),"activity change, negative = inhibition"
1,CC1CC(C)C[N+](=C2C=C(N3CCCC3)CC(C)(C)C2)C1 (stereo unspecified),-24.1% (inactive)
2,Cc1ccc(C(=O)C[n+]2cc(-c3ccc(C)cc3)n3c2CCCCC3)cc1,-45% (inactive)
3,Cc1ccc(C(=O)NC2=NCCS2)cc1Cl,-3.46% (inactive)
4,C=CC[n+]1c(-c2ccc(C)cc2)csc1Nc1ccc(NC(C)=O)cc1,3.35% (inactive)
5,CCOc1ccc2nc(NC(=O)Cc3cccs3)sc2c1,3.36% (inactive)
6,CC(C)(CO)NC(=O)c1ccc2nc(Cc3cccc(Cl)c3)oc2c1,-0.565% (inactive)
7,Cc1nn(C)cc1/C=C/C(=O)c1cccs1,11% (inactive)
8,CCOc1ccc(-n2c(-c3ccc(Br)cc3)c[n+]3c2CCCCC3)cc1,-27.9% (inactive)
9,O=C1c2ccccc2C(=O)N1CCSc1ccccc1,0.331% (inactive)
10,COc1cccc(NC(=O)Nc2cccc(C(=O)O)c2)c1,-7.18% (inactive)
11,COc1cc(OC)cc(C(=O)Nc2ccc3c(c2)OCCO3)c1,-37.2% (inactive)
12,CCN(C(=O)c1ccco1)c1nc(-c2ccc(OC)cc2)cs1,1.88% (inactive)
13,COc1cc2c(cc1O)C(SC)=NC(C)(C)C2,-2.97% (inactive)
14,CC(C)c1ccc(/C=N/Nc2ccc(C(=O)O)cc2)cc1,5.55% (inactive)
15,CCN1c2ccccc2NC2C1C(C(C)=O)C(=O)N2c1ccc(Cl)cc1 (stereo unspecified),-8.47% (inactive)
16,Cc1nc(NCCOc2ccccc2)sc1C(=O)Nc1ccccc1,-14.8% (inactive)
17,CCOC(=O)c1sc(-c2ccccc2)cc1N,-45.5% (inactive)
18,CCOC(=O)c1c(C)[nH]c(C)c1C(=O)COC(=O)c1ccc([N+](=O)[O-])s1,-39.1% (inactive)
19,COc1ccc(C)cc1Nc1nc(N)c2cc(OC)c(OC)cc2n1,10.8% (inactive)
20,CC(C)CC(=O)NC(c1cccs1)c1ccc2cccnc2c1O (stereo unspecified),-25.5% (inactive)
21,N/C(=N\OC(=O)c1ccncc1)c1cccc([N+](=O)[O-])c1,2.54% (inactive)
22,Cc1c(C#N)c(NC(=O)CCl)n(Cc2ccccc2)c1C,-33.6% (inactive)
23,Cc1ccc(OCC(=O)Nc2ccccc2F)cc1,2.26% (inactive)
24,Fc1cccc(Cl)c1CSc1nnc(-c2ccncc2)o1,7.71% (inactive)
25,CC(=O)N/C(N)=N/c1nc(=O)c2ccccc2s1,1.17% (inactive)

row,Structure (SMILES),"activity change, negative = inhibition"
1,NC(=O)c1c(NC(=O)c2cccnc2)sc2c1CCCCC2,4.25% (inactive)
2,CCOc1ccc(N/C=C/C(=O)c2ccc(OC)c(OC)c2)cc1,-6.29% (inactive)
3,OCCNc1c2ccccc2nc2ccccc12,-5.45% (inactive)
4,Clc1ccc(-c2noc(CN3CCOCC3)n2)cc1,6.68% (inactive)
5,NNC(=O)Cn1c(SCc2ccccc2)nc2ccccc21,5.17% (inactive)
6,O=C(Nc1ccc([N+](=O)[O-])cc1)c1ccccc1,11.7% (inactive)
7,COc1ccc(N/C=C\C(=O)c2ccc3ccccc3c2)cc1,1.62% (inactive)
8,COc1ccc(-c2csc(Nc3ccccn3)n2)cc1OC,-15.7% (inactive)
9,Cc1ccccc1NCc1nc2ccccc2n1C,-24.4% (inactive)
10,O=C(c1cc2ccccc2oc1=O)N1CCN(c2ncccn2)CC1,-25.8% (inactive)
11,N#C/C(=C\c1ccc(OCc2ccc(C(=O)O)cc2)cc1)C(=O)N1CCOCC1,-7.69% (inactive)
12,CCN1CCN(c2ccc(Nc3ccnc4ccccc34)cc2)CC1,-36% (inactive)
13,N#Cc1nc(/C=C/c2ccccc2)oc1NCCCN1CCOCC1,-3.05% (inactive)
14,CCn1c(C)cc(C(=O)CN2C(=O)c3ccccc3S2(=O)=O)c1C,8.52% (inactive)
15,Cc1ccc(SCc2cn3cc(Cl)ccc3n2)cc1,-21.6% (inactive)
16,Cc1ccc(-c2c[n+](Cc3cccc(Cl)c3)c3n2CCC3)cc1,-10.3% (inactive)
17,CC(OC(=O)c1ccc([N+](=O)[O-])s1)C(=O)NC1CCCCC1C (stereo unspecified),-15% (inactive)
18,CCN(CC(=O)Nc1ccc2c(c1)OCCO2)C(=O)c1ccc([N+](=O)[O-])s1,2.27% (inactive)
19,Nc1nc2ccccc2n1/N=C/c1ccc(-c2ccccc2)o1,-1.36% (inactive)
20,CCOC(=O)Cn1c(=NC(=O)c2ccc([N+](=O)[O-])s2)sc2ccccc21,-16.7% (inactive)
21,O=[N+]([O-])c1ccc(/C=N/n2c(CO)nc3ccccc32)s1,-47.3% (inactive)
